High-throughput results: PubChem, National Center for Advancing Translational Sciences (NCATS)
The entries come from a sample that favours hits as a whole.
Pf Dd2 inh = Plasmodium falciparum Dd2 growth inhibition; Potency, µM (doses to about 28.9 µM), without a hit: top-dose activity, negative = inhibition, most hits filed as inhibitors; hit rate 4.3% among 120,000; P. falciparum Dd2 growth, SYBR Green, 72 h; active = well fitted inhibition curve with a large enough effect;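 note: plate controls were DMSO vehicle for no effect and reference drug for full effect; nearly all actives have a fitted effect of over 65% in size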
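Readout: SYBR Green fluorescence, 485 nm excitation, 535 nm emission, after ~16 h lysis at 37C. Before that, Dd2-infected red cells (2.5% hematocrit) grew 72 h with compound, 29 uM top final concentration.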
* marks the source's active call; other numbers are inactive results; i = inactive; [ ] = remark or other dose. Potency is the fitted concentration of half-maximal effect.

SMILES | Pf Dd2 inh
Cc1ccc(CN2CCOC[C@H](Oc3ccc(C(F)(F)F)cc3)C2)cc1 | i
O=C1NCCCCCCN(C(=O)c2ccccn2)[C@H]2CCC[C@@H]12 | 8.5%
O=C(c1cc2ccc3cccnc3c2[nH]1)N1CCN(c2ccc(Cl)cc2)CC1 | -21.5%
CC(=O)N1CCc2nc(-c3ccc(Cl)cc3)nc(-c3ccccc3)c2C1 | -16.1%
Cc1cc(N2CCCCC2)nc2ccc(NC(=O)CCC(=O)N3CCN(c4cccc(Cl)c4)CC3)cc12 | 11.2µM*
Cc1c(CCNC(=O)c2ccc(C(C)(C)C)cc2)sc2nc(-c3ccc(F)cc3)nn12 | 11.2µM*
CCCCOc1cccc(C(=O)N(Cc2cccs2)c2ccc(OC)cc2)c1 | 0.316µM*
CC(NC(=O)c1ccc(Cn2c(SCc3ccccc3)nc3cccnc32)cc1)c1ccccc1 (centres undefined) | 14.0%
COC(=O)c1sc(-c2ccccc2)cc1NC(=O)c1cccc(Cl)c1 | 451.4%[5.79 µM]
CNc1ncccc1C(=O)N1CCCC2(C1)C(=O)N(C)c1ccccc12 (centres undefined) | -16.5%
COc1ccc(CC2CN(C(=O)c3ccnc(N)c3)CCO2)cc1 (centres undefined) | -9.8%
CN1c2cccnc2CN(Cc2ccco2)CC[C@H]1CO | -14.8%[44.1 µM]
CN(Cc1ccccc1)Cc1nnc(C(=O)N2CCC[C@@H]2c2ccc(Br)cc2)n1Cc1ccccc1 | i
COc1ccc(Nc2ncc(C(=O)N3CCN(c4ccc(OC)cc4)CC3)c3ccccc23)cc1 | i
O=C(O)CCc1ccnc(N2CCCC2)c1 | 6.8%
O=C(CCn1cc(Cl)cn1)N1CCOC(c2ccc(Cl)cc2)C1 (centres undefined) | -11.4%
